In this test the target is T1, TtCas6A (TTHA0078, Cas6) (Thermus thermophilus HB8).
T1 chain: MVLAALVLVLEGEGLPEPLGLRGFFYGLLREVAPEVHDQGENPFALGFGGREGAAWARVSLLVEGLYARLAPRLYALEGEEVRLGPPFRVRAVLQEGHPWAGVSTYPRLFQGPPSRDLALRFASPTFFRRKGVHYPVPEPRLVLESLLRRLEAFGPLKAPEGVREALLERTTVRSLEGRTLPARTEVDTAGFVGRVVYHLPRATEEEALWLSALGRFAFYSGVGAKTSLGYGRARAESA
In words: EMSA; closing base pair; Kd in FIG. 24C only. To be noted: chain copies: 2 stated (dimer in solution); hairpin; ssRNA; [20,25]. An excerpt: FIG. 22 illustrates that TtCas6A and TtCas6B both cleave repeats R1 and R3 and retain their cleaved products. (A) Sequences and predicted secondary structures of T. thermophilus CRISPR repeats. Sites of cleavage are indicated with blue arrows. TtCas6e (TTHB192) cleaves repeat R2, while TtCas6A (TTHA0078) and TtCas6B (TTHB231) both cleave repeats R1 and R3. (B) Cleavage product binding affinities of TtCas6A and TtCas6B enzymes. Maltose binding protein (MBP)-fused TtCas6A or TtCas6B were bound to in 5′-radiolabelled, vitro transcribed R1 and R3 RNAs. Bound and unbound fractions were resolved by electrophoresis on a native polyacrylamide gel and visualized by phosphorimaging. The data for these and all subsequent binding assays were fit with standard binding isotherms (solid line). […] RNA cleavage was monitored using denaturing polyacrylamide gel electrophoresis. […]
To test the importance of the stem sequence for substrate RNA recognition by TtCas6A, a series of EMSAs was performed using R1 repeat-derived RNAs that carried single base pair substitutions (C-G→A-U). […] This is consistent with the observation that the lower three C-G base pairs are specifically read out by Arg129. The binding defect observed upon mutation of the closing (uppermost) base pair could be due to loss of stability of the stem-loop structure, which is determined by the closing base-pair (Serra et al, 1993). […]
In general terms: In EMSA bound probe runs differently from free probe, usually more slowly.
As for GUUGCAAGGGAUUGAGCCCAGUAAUGGGAU, the binding signal was ~5 fold lower affinity than wild-type RNA.

For the origin of these results see patent publication US20150152398, “Endoribonuclease and Methods of Use Thereof” (The Regents of the University of California, published 2015).
